This is one part of a sample in which hits are shown more often than they occur.
CD40 NFkB inh: CD40 pathway inhibition in BL2 cells; inhibition, % at 10 µM; hit rate 0.94% among 83,000; BL2 NF-kB luciferase reporter, CD40L-induced, 4 h;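 active = mean inhibition of at least 50% with a set share of replicates also reaching that level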
Each line names hits and unclear results; the compound was inactive in the other large screens; [ ] = dose if it differs, or a comment.

CN1CCN(C(=O)C[C@@H]2C[C@@H]3c4cc(NC(=O)NC5CCCCC5)ccc4O[C@@H]3[C@H](CO)O2)CC1	none
CC(C)Sc1nc2c(c(=O)n(C)c(=O)n2C)n1C	none
COCCn1c(C)cc(C(=O)COC(=O)c2ccc(Br)o2)c1C	CD40 NFkB inh 48
Cc1noc(C)c1S(=O)(=O)Nc1ccc2c(c1)C(=O)N([C@@H](C)CO)C[C@H](C)[C@@H](CN(C)Cc1ccc3c(c1)OCO3)O2	none
CN([NH2+][O-])c1cc(O)ccc1O	none
CC(C)[C@H]1COCc2cn(nn2)CC[C@H](Cc2ccccc2)C(=O)N1	none
CN1C(=O)/C(=N\OC(=O)c2cccc3ccccc23)c2ccccc21	CD40 NFkB inh 99
Cc1noc(C)c1S(=O)(=O)Nc1ccc2c(c1)CC(=O)N([C@@H](C)CO)C[C@@H](C)[C@@H](CN(C)Cc1ccc(Oc3ccccc3)cc1)O2	CD40 NFkB inh 74[25 µM]
C[C@@H]1CN([C@@H](C)CO)C(=O)Cc2cc(NS(C)(=O)=O)ccc2O[C@@H]1CN(C)C(=O)Nc1ccccc1	none
C[C@H]1CN([C@@H](C)CO)C(=O)c2c(c3ccccc3n2C)-c2ccccc2CO[C@H]1CN(C)S(=O)(=O)c1ccc([N+](=O)[O-])cc1	CD40 NFkB inh 73[25 µM]
Cc1ccc(S(=O)(=O)N(C)C[C@H]2OCCCC[C@H](C)Oc3ccc(NS(=O)(=O)c4ccccc4)cc3C(=O)N([C@@H](C)CO)C[C@H]2C)cc1	none
C[C@H](CO)N1C[C@H](C)[C@H](CN(C)Cc2ccc(C(=O)Nc3ccccc3N)cc2)Oc2c(NS(=O)(=O)c3ccc(Cl)cc3)cccc2C1=O	none
CNC[C@H]1OCCCC[C@@H](C)Oc2ccc(NC(=O)Nc3ccc(OC)cc3)cc2C(=O)N([C@H](C)CO)C[C@H]1C	none
N#C[C@@H]1[C@H](c2ccc(-c3cccc(F)c3)cc2)[C@@H](CO)N1C(=O)NC1CCCCC1	none
CO[C@@H]1CN(C)C(=O)c2ccc(NC(=O)Nc3cccc(Cl)c3)cc2OC[C@H](C)N(C(=O)Nc2c(C)noc2C)C[C@@H]1C	none
O=C1S/C(=C\c2ccc(N3CCOCC3)o2)C(=O)N1Cc1ccc(F)cc1	CD40 NFkB inh 82
N#C[C@@H]1[C@H](c2ccc(C#Cc3ccccc3F)cc2)[C@H](CO)N1C(=O)c1cccnc1	none
CC(=O)c1ccc(-c2cnc3c(NC=O)cc(-c4ccc(N5CCN(C)CC5)cc4)cn23)cc1	none
C(=Cc1c[nH]c2ccccc12)c1nccc2ccccc12	CD40 NFkB inh 61.6
CC(=O)c1ccc(NC(=O)c2noc3c2CCC3)cc1	CD40 NFkB inh 58
CC(=NNC(=S)N1CCN(c2ccccn2)CC1)c1ccccn1	none
C[C@H]1CN([C@@H](C)CO)C(=O)Cc2cc(NS(=O)(=O)c3ccc(F)cc3)ccc2O[C@@H]1CN(C)Cc1ccncc1	none
CC(C)(C)NC(=O)/C=C/c1cccs1	none
O=C(C1CCC1)N1C[C@H]2[C@@H](c3ccccc31)[C@@H](CO)N2C(=O)Cc1ccccn1	none
CN(C)S(=O)(=O)c1ccc(NC(=O)Cn2ccsc2=N)cc1	none
Cc1cc(C(=O)COC(=O)c2ccc(Br)o2)c(C)n1C	none
Cc1cc(C(=O)COC(=O)c2ccc(Br)o2)c(C)n1Cc1ccco1	none
COC(=O)CCCSc1nccn1-c1ccccc1	none
Cc1cc(Br)c(OCc2ccc(C(=O)N/N=C/c3ccc[nH]3)cc2)c(Br)c1	CD40 NFkB inh 75.0
O=C(N/N=C/c1ccc[nH]1)c1ccc(O)cc1	none
C[C@@H]1CN([C@@H](C)CO)C(=O)c2cc(-c3cccnc3)cnc2O[C@@H]1CN(C)C(=O)Nc1ccccc1	none
COC(=O)c1ccccc1NC(=O)c1noc2c1CCCC2	none
C[C@H]1CN([C@@H](C)CO)S(=O)(=O)c2ccc(C#CC3CC3)cc2O[C@H]1CN(C)C(=O)CN(C)C	none
CCn1c(-c2ccccc2)c(C(=O)CCl)c2ccccc21	none
CN1CCN(C(=O)C[C@H]2C[C@@H]3c4cc(NC(=O)NC5CCCCC5)ccc4O[C@@H]3[C@H](CO)O2)CC1	none
C[C@@H]1CN([C@@H](C)CO)C(=O)c2cc(NC(=O)Nc3ccc(C(F)(F)F)cc3)ccc2O[C@@H](C)CCCCO[C@H]1CN(C)CC1CCCCC1	none
COCCn1c(C)cc(C(=O)COC(=O)c2ccc(Cl)c(S(N)(=O)=O)c2)c1C	CD40 NFkB inh 21
CC=Cc1ccc2n(c1=O)C[C@@H]1[C@@H](CO)[C@H](C(=O)NCC(F)(F)F)[C@H]2N1C(=O)C1CCCCC1 (mixture of isomers)	none
Cc1noc(C)c1CSCC(=O)N(C)CC(=O)Nc1ccc(Cl)c(Cl)c1	none
C[C@@H]1CCCCO[C@@H](CN(C)Cc2ccc(Cl)c(Cl)c2)[C@@H](C)CN([C@H](C)CO)C(=O)c2cc(NS(=O)(=O)c3cccs3)ccc2O1	none
